# Screening results from PubChem BioAssay.
# Giardia killer: Giardia lamblia killing; AID 540267; activity change, % at 7.66 µM, hits read low; 0.15% of 340,000 active; Giardia lamblia trophozoite viability; in the data active = activity change below about -80%; inconclusive = between about -30% and that limit;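 note: parasites exposed to compound for two days anaerobically before the ATP read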
#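 Compounds were tested on trophozoites seeded at 100 cells/well and held 48 hrs at 37 deg C anaerobically. An ATP-based luminescent kit measured the remaining live cells.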
# GALK inh: galactokinase (human) inhibition; 0.007% of 270,000 active; Potency, µM (series often up to 57.5 µM), without a hit: at the highest dose activity change, negative = inhibition, hits mostly inhibitors; Purified GALK, Kinase-Glo residual ATP luminescence; note: potency is the fitted concentration of half-maximal effect
#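 Luminescence from leftover ATP (Ultra-Glo luciferase/luciferin) served as read-out after a 1 h room-temperature reaction of 5 nM GALK with 35 uM ATP and 100 uM galactose.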
# TrxR1 inh: blocks rat thioredoxin reductase 1. O89049. recombinant rTrxR1, NADPH fluorescence consumption, selenite substrate. Potency, µM (titrated, usually from 114 µM), inactives show at the top dose activity change, negative = inhibition, most hits filed as inhibitors. 1% of 390,000 active. AID 588453; note: potency is the fitted concentration of half-maximal effect; nearly all actives have a fitted effect of over 65% in size
# Target sequence (O89049 whole entry, looked up): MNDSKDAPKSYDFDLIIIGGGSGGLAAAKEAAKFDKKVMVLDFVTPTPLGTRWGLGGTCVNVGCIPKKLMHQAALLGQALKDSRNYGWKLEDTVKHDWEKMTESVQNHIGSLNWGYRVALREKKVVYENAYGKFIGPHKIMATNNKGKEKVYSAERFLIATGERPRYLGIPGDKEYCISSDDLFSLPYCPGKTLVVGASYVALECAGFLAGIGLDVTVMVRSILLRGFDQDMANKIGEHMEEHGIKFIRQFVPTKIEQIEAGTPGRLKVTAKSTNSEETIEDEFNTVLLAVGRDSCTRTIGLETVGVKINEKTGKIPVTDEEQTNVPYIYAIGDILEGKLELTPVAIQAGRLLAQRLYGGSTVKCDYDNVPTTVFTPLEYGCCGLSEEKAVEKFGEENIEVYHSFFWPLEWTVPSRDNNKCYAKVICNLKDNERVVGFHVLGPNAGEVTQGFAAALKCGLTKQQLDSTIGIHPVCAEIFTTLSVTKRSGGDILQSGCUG
#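 Rat TrxR1 (90 nM in the dispensed reagent) was pre-reduced with 400 uM NADPH for 5 min at room temperature, then incubated with compound for 15 min. After 400 uM selenite was added, NADPH fluorescence (Ex 340/Em 450 nm) was followed for 8 min.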
# FBPA coupling cs: inhibits coupling enzyme system, counter-screen for aldolase hits | activity change, negative = inhibition, % at 58.2 µM, hits read low | 0.67% of 290,000 active | AID 2472 | coupling enzyme system counterscreen, AmpLite Red fluorescence; in the data active = activity change below about -30%
#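 Coupling enzymes only (glyceraldehyde-3-phosphate) + compound, at 57.5 uM final, 10 min RT; add substrate/coupling/AmpLite Red mix, 20 min RT; fluorescence ex 525/em 598 nm. Actives flag coupling-system interference.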
# PI4K2A block: inhibitors of human PI4K2A; purified PI4K2A, ADP-Glo luminescence, 1 h; hits give low values; Q9BTU6; activity change, negative = inhibition, % at 76.9 µM; AID 1346378; 0.13% of 420,000 active; in the data active = activity change below about -50%; inconclusive = mostly about -30% to -49%;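 note: -100% = wells without enzyme as full effect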
#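 Compounds are screened against recombinant PI4K2A using PI as substrate and ATP, the latter dispensed at 300 microM. Reactions run one hour at ambient temperature before ADP-Glo detection; full inhibition defined by wells lacking enzyme.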
# TrxR1 substrate: rat thioredoxin reductase 1 substrate activity; O89049; purified TrxR1 substrate turnover, NADPH consumption readout; Potency, µM (titrated, usually from 114 µM), for the others: at the top dose activity change, negative = substrate turnover; 0.01% of 390,000 active; note: potency is the fitted concentration of half-maximal effect; nearly all actives have a fitted effect of over 50% in size
#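 Rat TrxR1, dispensed at 90 nM, was prereduced with 400 uM NADPH (final) for 5 min at ~22 deg C, then incubated with compound 15 min before 400 uM selenite. A first-read NADPH fluorescence drop versus no-compound background flagged substrates.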
# * = called active by the depositor; ? = inconclusive; . = no result shown; [ ] = another dose, or the depositor's remark. Hits are enriched below; roughly 1.5% of the tested compounds scored in any of these assays. Unless noted, calls come from the whole dose curve; as a rule, active = well fitted curve in the direction sought with a large enough effect; inconclusive = small, poorly fitted or top-dose-only effect, or another doubt; inactive = no such curve, though single readings can be large; an effect the other way counts as inactive or inconclusive. Unless noted, % is set by controls: 0 for no effect and ±100 for the full control effect.
SMILES,Giardia killer,GALK inh,TrxR1 inh,FBPA coupling cs,PI4K2A block,TrxR1 substrate
O=C1CC(NS(=O)(=O)c2ccc([N+](=O)[O-])cc2)CN1c1ccc(Cl)cc1 (centres undefined),-1.7,.,50.1µM*,.,-5.3,-18.3%
O=C(/C=C/c1ccccc1)c1ccccc1,-28.5,3.1%,?,6.3,3.2,-7.6%
O=C1c2ccccc2C(=O)c2c1cccc2N1CCCC1,-19.1,-2.3%,-6.1%,-19.6,-16.5,-1.7%
COC(OC)[C@@H](C)[C@H](OC)[C@@H](C)[C@H](OC)c1ccccc1,.,.,.,7.3,.,.
COc1ccc(S(=O)(=O)N2CCCN(CC(=O)Nc3ccc4c(c3)OCO4)CC2)cc1,-7.5,-6.3%,79.4µM*,0.5,-0.3,-7.7%
Cc1cc2nccc(/C=C/c3ccc(N(C)C)cc3)c2cc1C,.,.,-13.8%,.,.,-11.1%
COc1ccc(C=NNC(=O)CCCCC(=O)NN=Cc2ccc(OC)cc2)cc1,-1.5,.,1.7%,.,0.4,-1.4%
Cc1ccc(CNC(=O)c2cccn2-c2nnc(N3CCCCC3)s2)cc1,.,.,22.3%[57.1 µM],.,-4.8,3.0%[57.1 µM]
CC(=O)N1CCN(C(=O)c2ccc(-c3cccc(C(F)(F)F)c3)o2)CC1,0.4,.,39.8µM*,.,-0.8,-3.1%
O=C(Cn1ncc(Cl)c(Cl)c1=O)NC1CCS(=O)(=O)C1 (centres undefined),?,6.5%,12.6µM*,1.5,-16.2,-2.2%
Cc1ccc(Cn2c(/C=C/c3ccco3)nc3ccccc32)cc1,4.3,-0.4%,6.7%,-2.3,-9.2,-1.8%
O=C(Nc1ccc(-c2nc3ncccc3o2)cc1)c1ccc([N+](=O)[O-])o1,-93.7*,0.7%,4.3%,-0.6,0.9,4.2%
CC(C)OCCCN1C=C2C(=O)C(C)(OC(=O)C3CCCC3)C(=O)C=C2C=C1c1ccsc1 (centres undefined),.,.,.,-40.7*,.,.
CCC(=O)NC(=S)Nc1c(C)cc(Br)cc1C,-1.5,-2.2%,28.2µM*,1.2,-2.2,3.0%
CN(C)Cc1cc(C(C)(C)C)c(O)c(C(C)(C)C)c1,18.5,-3.0%,8.91µM*,-1.6,-1.2,11.6%[57.1 µM]
O=C(C[n+]1csc2ccccc21)c1ccc(I)cc1,.,.,9.3%[0.0914 µM],.,.,14.1%
CC1c2ccccc2CN1NC(=O)c1ccc(Cl)c(S(N)(=O)=O)c1 (centres undefined),.,.,.,.,0.7,.
O=C1/C(=C\c2ccco2)SC(=S)N1c1ccc(O)cc1,-4.3,.,-0.9%,-20.1,5.0,-0.9%
COCCCNC(=O)C1CCN(c2nc3ccc(C)cc3[nH]2)CC1,.,.,5.9%[57.1 µM],.,0.0,2.3%[57.1 µM]
CN1CCCc2cc(/C=C/c3ccnc4ccccc34)ccc21,.,.,-15.8%,.,.,-1.4%
COc1ccc2c(c1)C1=C(CC2)C(c2ccc(C)cc2)NC(=S)N1 (centres undefined),10.1,-0.6%,-0.8%,-3.1,-1.4,-2.8%
CN(C)Cc1cc(C(C)(C)C)cc(C(C)(C)C)c1O,-9.0,-1.7%,-11.7%,0.0,5.2,-6.7%
CCCn1c(/C=C/c2ccco2)nc2ccccc21,-9.5,-0.7%,50.1µM*,-10.4,-14.0,13.7%
O=C(NC1CCCCN(Cc2ccc(Cl)cc2)C1=O)c1ccccc1 (centres undefined),.,.,.,.,1.0,.
O=C(/C=C/c1ccc(Br)o1)Nc1nccs1,-23.9,9.8%,28.2µM*,2.6,-12.2,1.0%
SMILES,Giardia killer,GALK inh,TrxR1 inh,FBPA coupling cs,PI4K2A block,TrxR1 substrate
COC1=CC(=O)C(C(=O)c2ccccc2)=CC1=O,.,.,.,-67.0*,.,.
O=C(N/N=C\c1ccc([N+](=O)[O-])o1)C1COc2ccccc2O1 (centres undefined),-82.4*,2.8%,?,2.0,-3.7,1.6%[57.1 µM]
CCCCn1c(N)nc2ccccc21,11.5,-0.1%,15.9%,4.9,-2.7,11.3%
Cc1csc2nc(CSc3nc4ccccc4o3)cn12,12.7,-1.8%,3.0%,-51.1*,-5.5,-7.5%
O=C1c2ccccc2-c2onc3ccc(NCc4ccco4)c1c23,6.0,9.3%,25.1µM*,-42.8*,-19.9,-8.4%
O=C(NC1CCCC1)C(c1ccc(F)cc1)N(Cc1ccc(F)cc1)C(=O)c1ccn[nH]1 (centres undefined),7.7,.,2.6%[57.1 µM],0.0,4.0,2.4%[57.1 µM]
COC(=O)CSC1=C(C#N)C(=O)NC(c2ccccc2)S1 (centres undefined),1.1,-2.1%,28.2µM*,-1.5,-14.3,-23.6%
CCN(CC)S(=O)(=O)c1cccc(C(=O)N/N=C/c2ccc([N+](=O)[O-])o2)c1,-20.1,7.1%,-52.1%,0.5,4.2,2.8%[57.1 µM]
Cc1coc2c1c(C)cc1oc(=O)c(Cc3ccccc3)c(C)c12,-8.4,0.7%,16.4%,-2.7,-84.2*,23.4%
Nc1ccc(/C=C/c2ccnc3ccccc23)cc1,.,.,23.2%,.,.,9.8%[0.0914 µM]
COc1cc(/C=C2\CC/C(=C\c3cc(OC)c(OC)c(OC)c3)C2=O)cc(OC)c1OC,21.9,-0.4%,23.3%[57.1 µM],-2.1,11.6,-6.2%[57.1 µM]
O=C(CSc1nnc(CNc2cccc(C(F)(F)F)c2)n1Cc1ccco1)NCc1ccco1,-3.7,0.2%,15.8µM*,-11.2,-0.8,11.3%[57.1 µM]
Cc1cc(C)n(C2CC(=O)N(c3ccccc3)C2=O)n1 (centres undefined),3.7,0.7%,7.7%,-0.5,-7.2,-6.7%
c1coc(-c2nnc(-c3ccco3)nn2)c1,-25.5,3.2%,?,-44.4*,?,3.9%[57.1 µM]
Cc1cc(N2CCN(C)CC2)nc2ccc(NC(=S)N3CCN(c4ccc(Cl)cc4)CC3)cc12,?,0.5%,3.7%,-28.0,-3.7,17.1%
CCCCC(CC)C(=O)Nc1ncc([N+](=O)[O-])s1 (centres undefined),-91.3*,1.0%,-7.2%[57.1 µM],1.6,-16.1,-0.4%[57.1 µM]
O=C(Nc1nc(-c2ccco2)c(-c2ccco2)s1)C1CCC1,4.5,-0.1%,?,-3.9,-7.5,4.5%
Cn1c(CNc2ccccc2F)nc2ccccc21,.,.,.,.,-14.4,.
O=C1C(Cl)=C(NCCN2CCCCC2)C(=O)c2ccccc21,3.6,-1.8%,11.2µM*,-37.3*,-1.3,4.5%
COc1ccc(C2=CC(c3ccc(OC)c(OC)c3)n3nnnc3N2)c(OC)c1 (centres undefined),-0.5,2.6%,?,0.5,0.9,31.1%[57.1 µM]
CC1(C)CC(=O)C2=C(C1)NC1=C(C(=O)c3ccccc31)C2c1ccccc1 (centres undefined),-5.6,0.7%,39.8µM*,3.7,-1.2,-12.5%
COc1cccc(C2C=C(c3ccc(OC)cc3OC)Nc3nnnn32)c1 (centres undefined),-9.7,3.4%,44.7µM*,0.6,-0.3,3.1%
Cc1ccccc1C(=O)Nc1cccc(OCc2cc(=O)n3c4c(sc3n2)CCCC4)c1,.,.,-2.7%,.,1.9,-6.2%
O=C1CCN(S(=O)(=O)c2ccccc2)C2CCCCC12 (centres undefined),-1.7,0.1%,13.9%[57.1 µM],1.4,0.4,7.1%
O=[N+]([O-])c1ccc(Sc2ccncn2)c([N+](=O)[O-])c1,.,.,.,.,20.1,.
O=C(NCc1cccnc1)/C(=C\c1ccc(-c2cccc(Cl)c2)o1)S(=O)(=O)c1ccccc1,-10.3,-1.5%,11.2µM*,2.9,5.4,-6.7%
